PubChem BioAssay AID2650 (Broad Institute, 2010)
In all, about 320,000 compounds went through this assay and about 320 (0.1%) were called active. This excerpt belongs to a sample that is enriched for actives. A number with no mark means an inactive call.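 Rule for the calls: active = more than half of replicates show inhibition above 20%; inconclusive = some but at most half of replicates above 20% inhibition; inactive = no replicate shows inhibition above 20%.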 Non-standard residues stand in square brackets, D forms with d. Residues, ends and D or L forms follow the SMILES beside them. ξ: configuration not given here. ξM = CSCCC(N)C(=O)O

target: Glycogen synthase kinase-3 alpha (Homo sapiens) (UniProt P49840); assay: blockers of GSK3A enzyme activity – biochemical, luminescence, cell-free homogeneous, HTS, primary screen (AID 2650); settings: GSK-3 alpha kinase, ADP-Glo luminescence, 60 min; at 10 µM; hits give high values;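 note: GST-tagged GSK-3 alpha with peptide substrate and 25 µM ATP; 0% = DMSO neutral wells and 100% = GW8510 positive control wells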
Sequence (P49840 whole entry, looked up): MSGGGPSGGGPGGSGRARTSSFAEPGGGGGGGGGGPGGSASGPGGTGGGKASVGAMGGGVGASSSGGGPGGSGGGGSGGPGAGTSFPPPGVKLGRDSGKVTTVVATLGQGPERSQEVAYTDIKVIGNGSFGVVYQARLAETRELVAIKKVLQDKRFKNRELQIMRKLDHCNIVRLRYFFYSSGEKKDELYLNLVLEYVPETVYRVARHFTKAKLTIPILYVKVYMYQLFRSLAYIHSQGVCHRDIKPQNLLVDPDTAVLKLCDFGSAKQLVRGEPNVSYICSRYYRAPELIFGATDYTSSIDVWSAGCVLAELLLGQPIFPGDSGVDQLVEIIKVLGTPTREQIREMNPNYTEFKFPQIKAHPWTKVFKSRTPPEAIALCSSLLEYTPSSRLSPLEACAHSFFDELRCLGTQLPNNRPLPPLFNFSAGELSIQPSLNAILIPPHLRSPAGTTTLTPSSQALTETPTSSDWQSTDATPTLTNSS

| Compound | inhibition |
| --- | --- |
| COc1ccc(-n2c(=S)[nH]c3sc4c(c3c2=O)CCc2ccccc2-4)cc1 | -1.96% |
| CN(C)C(=O)CCC(=O)N1CCCCC1C(=O)Nc1ccc(Oc2ccccc2F)cc1 (stereo not given) | -0.0266% |
| O=C(OCC(=O)N(CCc1ccccc1)Cc1ccccc1)c1ccccc1[N+](=O)[O-] | 0.711% |
| COC(=O)c1ccc(C23CC4(C2)[C@H](CN(Cc2cccnc2)[C@@H]4c2ccccc2)C3c2ccc(Cl)nc2)cc1 (stereo not given in full) | -1.59% |
| COc1cccc(CNC(=O)C2CCCN(c3ncnc4c3nc3n4CCCCC3)C2)c1 (stereo not given) | 0.554% |
| Cn1c(=O)c2[nH]c(NCC3CCCO3)nc2n(-c2ccccc2)c1=O (stereo not given) | 53.4% (active) |
| N#Cc1c(N2CCCCC2)nc(N)c2c(N)nc(SCC(=O)O)cc12 | 71.9% (active) |
| CCn1c(Cc2ccc(OC)cc2)nnc1SCC(=O)Nc1ccc(N2CCOCC2)cc1 | -0.587% |
| Cc1noc(C)c1NC(=O)Nc1cccc2c1O[C@H](CN(C)C(=O)Nc1ccccc1)[C@@H](C)CN([C@H](C)CO)C2=O | -4.19% |
| CC1=C(C(=O)NC2CC(C)(C)Cc3c2cnn3-c2ccc(C)cc2)OCCO1 (stereo not given) | -2.77% |
| COc1ccc(N(C)C(=O)CCS(=O)(=O)c2cccc3nsnc23)cc1 | -0.848% |
| Cn1c(-c2ccc(F)cc2)cc2onc(-c3ccccc3Cl)c2c1=O | -1.73% |
| CCCN1C2=C(C(=O)CCC2)C(c2ccc(O)c(Br)c2)C2=C1CCCC2=O | 0.35% |
| CCOC(=O)CCCCCC(=O)Nc1ccc2c(c1)CC(=O)N([C@@H](C)CO)C[C@H](C)[C@@H](CN(C)Cc1ccccc1)O2 | -2.38% |
| CC(C)c1nc(SCC(=O)NC(=O)NC(C)(C)C)n[nH]1 | -2.13% |
| Cc1c(OC(C)C(=O)NCC2CCC(C(=O)O)CC2)ccc2c1oc(=O)c1ccccc12 (stereo not given) | 2.24% |
| CSCc1cc(N(C)C)nc(SCc2ccc(Cl)cc2Cl)n1 | -5.57% |
| CC(C)n1cnc2c(Nc3cccc(Cl)c3)nc(N(CCO)CCCO)nc21 | 9.71% |
| O=C(Nc1ccc(S(=O)(=O)N2CCCCC2)cc1)C1CC(=O)N(c2ccc(F)cc2)C1 (stereo not given) | 0.943% |
| Cc1c(Cl)cccc1NC(=O)NCc1ccc(C)n1C | -2.74% |
| CC(=O)c1cccc(OCC(=O)OCC(=O)Nc2cc(S(=O)(=O)N3CCCCC3)ccc2C)c1 | 2.43% |
| N#Cc1ccccc1CN1C(=O)S/C(=C/c2cccn2-c2cccc(C(=O)O)c2)C1=O | 3.06% |
| Nc1nc(NCCCN2CCOCC2)nc(Nc2ccccc2)c1[N+](=O)[O-] | 90.9% (active) |
| Cc1ccc(CNCc2ccc3c(c2)OCO3)c(C)c1 | -0.957% |
| O=C(Nc1cccc(Cl)c1N1CCOCC1)c1ccc2c(c1)OCCO2 | 3.78% |

| Compound | inhibition |
| --- | --- |
| NNC(=O)c1nnn(-c2nonc2N)c1CN1CCCC1 | 23.2% |
| CCCOc1ccc(Cc2c(O)nc(N)[nH]c2=O)cc1C | -0.849% |
| Cc1ccc(N(Cc2ccccc2O)C(=O)c2ccccc2F)cc1 | 0.374% |
| N#CCc1c(C#N)c(N)nc(N2CCCC2)c1C#N | 5.31% |
| O=C(CN1CCC(O)(c2cccc(C(F)(F)F)c2)CC1)NCCc1ccccc1 | -1.83% |
| O=C(CCNS(=O)(=O)c1ccc(Br)s1)NCc1ccccc1Cl | 0.12% |
| Nc1nonc1-n1nnc(C(=O)N/N=C\c2ccncc2)c1CN1CCCCC1 | 107% (active) |
| COC(=O)CNC(=O)C(CCSC)NC(C)=O (stereo not given) (Ac-[ξM]-Gly-OMe) | -4.49% |
| C=CCNC(=O)C1CC=CCC1C(=O)O (stereo not given) | 3.88% |
| CCN(CC)N=Nc1cccc(NC(C)=O)c1 | 2.05% |
| CC1CC1C(=O)OCC(=O)Nc1cccc(F)c1 (stereo not given) | -2.53% |
| O=C(CN(C(=O)c1csnn1)c1cccc(F)c1)NCc1ccc(F)cc1 | 0.738% |
| O=C(Nc1ccccn1)C1CCN(S(=O)(=O)c2ccccc2)CC1 | 3.28% |
| CC[C@H](C)C(=O)N[C@H]1CCCN1C(=O)/C=C/c1ccccc1 | -0.364% |
| COc1ccccc1CNC(=O)Cn1c(=O)oc2cc(Cl)ccc21 | -2.27% |
| Cc1cc(C)c(C(=O)CSc2nc(C)cc(=O)[nH]2)c(C)c1 | -3.36% |
| COc1ccc(S(=O)(=O)N(C)C[C@H]2Oc3c(NC(=O)Nc4ccc5c(c4)OCO5)cccc3C(=O)N([C@H](C)CO)C[C@@H]2C)cc1 | -2.73% |
| CC(Sc1nc2cc(Cl)ccc2s1)C(=O)Nc1ccc2c(c1)OCO2 (stereo not given) | -2.34% |
| O=C(CSc1nc2nccnc2c(=O)n1Cc1cccs1)Nc1ccccc1F | 1.43% |
| CC1CCc2c(nc3ncnn3c2Nc2ccc(OC(F)(F)F)cc2)C1 (stereo not given) | 3.32% |
| O=C(Nc1cccc(Cl)c1N1CCOCC1)c1cccnc1 | 1.42% |
| CS(=O)(=O)N(CC(=O)Nc1ccc(Cl)c(Cl)c1)C1CCCCC1 | -0.751% |
| O=c1c2c3c(sc2n(CCN2CCCC2)c(=O)n1Cc1ccccc1)CCCCC3 | 0.297% |
| CC(C)(C)c1nc(NCC2CCCO2)c2nnn(Cc3ccccc3)c2n1 (stereo not given) | -0.49% |
| CC(C)(C)NS(=O)(=O)NC(=O)C1=C(N2CCCC2)COC1=O | -2.51% |

| Compound | inhibition |
| --- | --- |
| CCCC1NC(=S)NC(C)=C1C(C)=O (stereo not given) | -1.05% |
| COc1ccc(C(=O)NCc2ccccc2C)cc1S(=O)(=O)NC1CCCC1 | -2.96% |
| CC(C)c1nnc(NC(=O)COC(=O)/C=C/c2ccc([N+](=O)[O-])cc2)s1 | 0.211% |
| CC(C)C[C@@H](COc1ccccc1)N1CCN(CC(C)C)CCC1=O | -0.599% |
| CCOc1ccc(S(=O)(=O)NCCC(=O)NCC(C)(C)N2CCOCC2)cc1 | -4.12% |
| CC(c1ccco1)N(C(=O)c1ccc(S(=O)(=O)N2CCCCC2)cc1)c1ccccn1 (stereo not given) | -1.32% |
| O=C(CN1CCN(c2ccc(O)cc2)CC1)NC1CCCc2ccccc21 (stereo not given) | -2.3% |
| O=C(O)C1=CCCN(CCON=C(c2ccccc2)c2ccccc2)C1 | -1.9% |
| CC(C)(C)c1ccc(/C=C/C(=O)NCCCn2ccnc2)cc1 | 1.07% |
| CS(=O)(=O)N(CC(=O)NC1CCCC1)Cc1ccc(F)cc1 | 10.3% |
| CC(=NNC(=O)c1ccc2nc[nH]c2c1)c1ccc(Br)cc1 | 0.652% |
| Oc1ccc(-c2nncn2-c2ccccc2)cc1 | 53.7% (active) |
| COCCNc1nc(N)c([N+](=O)[O-])c(NCCO)n1 | 53.1% (active) |
| CC(=O)Nc1ccc(NC(=O)CC2CCCC2)cc1 | 0.623% |
| COCCCn1c(Cc2csc(Nc3cccc(Cl)c3)n2)nnc1SCC(=O)OC1CCCCC1 | 1.8% |
| CCNc1nc(N)nc(Oc2ccc(OCC)nn2)n1 | 3.16% |
| COc1ccc(S(=O)(=O)N2CCN(C(C)C(=O)Nc3ccc(C(C)C)cc3)CC2)cc1 (stereo not given) | 1.33% |
| O=C(CN1C(=O)NC2(CCCCCC2)C1=O)NCc1ccc(F)cc1 | -1.44% |
| Cc1ccc(C)c(CN2CCC(CNC(=O)Nc3ccc(C)c(F)c3)CC2)c1 | -0.807% |
| CCc1nc(SCC(=O)Nc2ccccc2OC)n[nH]1 | 0.384% |
| COc1ccc(N=Nc2c(-c3ccc(OC)cc3)[nH]oc2=O)cc1 | -3.99% |
| Cc1ccc(NC(=O)CN(C)C(=O)c2ccc(Cl)c(S(=O)(=O)NCc3ccco3)c2)cc1 | -2.08% |
| COc1ccccc1-c1nnc2n1N=C(c1ccc(OC(F)F)c(OCC3CC3)c1)CS2 | -2.55% |
| OCCCNc1nccc(-c2cc(Nc3cccc(Cl)c3)ncn2)n1 | 89.3% (active) |
| COC(=O)c1sc(N)c(C(=O)OC)c1COC(=O)CNS(=O)(=O)c1ccc(C)cc1 | -5.73% |

| Compound | inhibition |
| --- | --- |
| COc1ccc(Cn2c(O)c(/C=C3/C=CC=N3)c(=O)[nH]c2=O)cc1 | 0.739% |
| CC(C)n1cnc2c(NCc3ccccc3)cc(N[C@@H](CO)Cc3ccccc3)cc21 | -3.52% |
| O=C1c2ccccc2C2=Nc3ccccc3SC(c3ccccc3F)C12 (stereo not given) | -0.696% |
| COc1cc2c(cc1OC)CC1(CCCCC1)N=C2 | 0.717% |
| COC(=O)[C@]1(Cc2ccccc2)N[C@H](CN(C)S(=O)(=O)c2ccc(F)cc2)[C@@H]2C(=O)N(Cc3ccccc3)C(=O)[C@@H]21 | -4.02% |
| COc1ccccc1NC(=O)CCSc1nnc(-c2ccc(O)cc2)o1 | 61% (active) |
| CC(=O)N1CC(=O)N(CC(=O)Nc2ccc(Br)cc2)C1=S | 2.4% |
| CCCn1c(N)c(N(CCOC)C(=O)C2CCCC2)c(=O)[nH]c1=O | -0.139% |
| COC(=O)C(C)Oc1ccc2c(c1)O/C(=C\c1cccc(Br)c1)C2=O (stereo not given) | -0.218% |
| CC(C(=O)N1CCOCC1)N1c2cccc3cccc(c23)S1(=O)=O (stereo not given) | 3.12% |
| FC(F)(F)COc1nc(N2CCCCC2)nc(N2CCNCC2)n1 | -3.54% |
| c1ccc2c(NCC3CCCO3)nc(-c3ccncc3)nc2c1 (stereo not given) | 4.61% |
| Nc1nc(SCC(=O)Nc2cc(C(F)(F)F)ccc2Cl)[nH]c(=O)c1NC(=O)c1ccco1 | 0.858% |
| CSc1nccc(NC(=O)c2ccc(C(C)(C)C)cc2)n1 | 0.764% |
| COC(=O)C1=C[C@@H](C(=O)OC)[C@@H]2C3=C(C(=O)[C@]2(C)NC(=O)c2ccccc2)[C@H](C)n2c(=O)n(C)c(=O)n2[C@@H]3C1 | -1.38% |
| O=C(NCc1nnc(SCC(=O)N2CCC(Cc3ccccc3)CC2)o1)c1ccco1 | -0.692% |
| Cc1ccc(C(=O)N/N=C\c2cc(Br)c(Br)o2)cn1 | 2.23% |
| CN(C)Cc1c(O)ccc2c(=O)c(-c3ccccc3Cl)coc12 | 0.391% |
| O=C(CNC(=O)OCc1ccccc1)Oc1cc2oc(=O)cc(-c3ccccc3)c2cc1Cl | -0.182% |
| CCOC(=O)CN(C(=O)COc1nc(-c2ccccc2)cc(C)c1C#N)c1ccc(F)cc1 | 0.174% |
| CCCCOC(=O)Nc1sc2nc(C)cc(C)c2c1-n1cccc1 | 3.59% |
| Cc1ccc(C)c(NC(=O)COC(=O)c2nn(C)c(=O)c3ccccc23)c1 | -0.308% |
| Cc1cc(C)c(S(=O)(=O)n2cc(C(C)C(N)C(=O)O)c3ccccc32)c(C)c1 (stereo not given) | -2.93% |
| C/C(=N\NC(=O)Cc1ccccc1[N+](=O)[O-])c1cccnc1 | -3.03% |
| COC(=O)c1cc(CNC(=O)CC(C)c2ccccc2)ccc1OC (stereo not given) | -0.449% |
